In PubChem BioAssay (NCATS):
Inconclusive results are not listed. Activity calls are given as the source filed them. Unless noted, calls follow the shape of the full dose curve.

What was measured:
[1] = molecular target: Glucocorticoid receptor (Homo sapiens) (UniProt P04150); experiment: qHTS assay for small molecule agonists of glucocorticoid receptor signaling (AID 588532; active = well fitted curve in the direction sought with a large enough effect in the signal ratio, with a control signal flat; the % refers to the signal ratio;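 also: 100% = dexamethasone at 0.1 µM and 0% = DMSO only wells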); details: HeLa MMTV-bla, beta-lactamase ratio, agonist, 18 h; activation: stronger effect = higher value, percent of dexamethasone control, DMSO zero
Glucocorticoid receptor (Homo sapiens), sequence (P04150 whole entry, looked up): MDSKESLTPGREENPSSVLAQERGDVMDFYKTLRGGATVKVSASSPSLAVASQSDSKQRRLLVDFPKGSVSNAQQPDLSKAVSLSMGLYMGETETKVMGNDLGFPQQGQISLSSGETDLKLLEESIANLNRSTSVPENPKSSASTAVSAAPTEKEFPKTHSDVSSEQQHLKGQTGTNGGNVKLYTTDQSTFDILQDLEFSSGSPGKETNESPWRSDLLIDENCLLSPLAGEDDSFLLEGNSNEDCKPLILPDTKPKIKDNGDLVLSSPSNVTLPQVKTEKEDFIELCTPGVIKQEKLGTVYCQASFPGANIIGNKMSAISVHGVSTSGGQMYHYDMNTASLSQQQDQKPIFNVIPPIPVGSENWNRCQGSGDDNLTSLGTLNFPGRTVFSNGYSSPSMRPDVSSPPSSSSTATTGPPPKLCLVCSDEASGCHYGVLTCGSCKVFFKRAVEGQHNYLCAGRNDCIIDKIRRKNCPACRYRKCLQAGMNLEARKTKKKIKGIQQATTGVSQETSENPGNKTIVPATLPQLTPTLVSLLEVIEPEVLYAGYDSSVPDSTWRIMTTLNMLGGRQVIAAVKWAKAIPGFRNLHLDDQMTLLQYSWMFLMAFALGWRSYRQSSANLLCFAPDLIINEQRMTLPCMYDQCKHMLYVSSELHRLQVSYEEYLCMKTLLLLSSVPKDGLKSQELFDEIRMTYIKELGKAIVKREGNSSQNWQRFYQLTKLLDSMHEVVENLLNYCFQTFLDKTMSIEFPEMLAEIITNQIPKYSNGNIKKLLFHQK
Procedure, shortened: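 Using MMTV-bla HeLa cells in medium with 1% stripped FBS and 25 mM HEPES, compounds were titrated and incubated overnight-length (18 h). Beta-lactamase cleavage of CCF4 was quantified by dual-emission fluorescence.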

[2] = molecular target: Peroxisome proliferator-activated receptor delta (Homo sapiens) (UniProt Q03181); experiment: qHTS assay for small molecule agonists of peroxisome proliferator-activated receptor delta signaling (AID 588534);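 also: 0% = DMSO basal wells and 100% = positive control agonist at 10 µM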
Peroxisome proliferator-activated receptor delta (Homo sapiens), sequence (Q03181 whole entry, looked up): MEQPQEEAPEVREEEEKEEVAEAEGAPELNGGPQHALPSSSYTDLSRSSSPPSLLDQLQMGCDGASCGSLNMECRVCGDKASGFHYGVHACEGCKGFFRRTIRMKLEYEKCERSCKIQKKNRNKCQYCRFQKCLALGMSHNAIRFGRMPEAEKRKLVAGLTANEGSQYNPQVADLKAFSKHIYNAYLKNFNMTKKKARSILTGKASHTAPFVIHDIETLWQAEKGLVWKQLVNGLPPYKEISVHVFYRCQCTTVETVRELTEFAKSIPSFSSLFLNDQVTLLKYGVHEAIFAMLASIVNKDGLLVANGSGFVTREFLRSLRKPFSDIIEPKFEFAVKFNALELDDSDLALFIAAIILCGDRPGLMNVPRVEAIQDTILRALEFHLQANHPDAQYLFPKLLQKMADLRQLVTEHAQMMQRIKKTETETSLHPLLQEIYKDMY
Procedure, shortened: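 Agonist-mode beta-lactamase reporter readout (CCF4 dye, 2 h at RT) after 18 h at 37 °C exposure to a titration; Hill-equation fitting gave EC50 and maximal response.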

[3] = molecular target: Vitamin D3 receptor (Homo sapiens) (UniProt P11473); experiment: qHTS assay for small molecule agonists of vitamin D receptor signaling (AID 588543);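 also: 0% = DMSO basal and 100% = reference agonist control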
Vitamin D3 receptor (Homo sapiens), sequence (P11473 whole entry, looked up): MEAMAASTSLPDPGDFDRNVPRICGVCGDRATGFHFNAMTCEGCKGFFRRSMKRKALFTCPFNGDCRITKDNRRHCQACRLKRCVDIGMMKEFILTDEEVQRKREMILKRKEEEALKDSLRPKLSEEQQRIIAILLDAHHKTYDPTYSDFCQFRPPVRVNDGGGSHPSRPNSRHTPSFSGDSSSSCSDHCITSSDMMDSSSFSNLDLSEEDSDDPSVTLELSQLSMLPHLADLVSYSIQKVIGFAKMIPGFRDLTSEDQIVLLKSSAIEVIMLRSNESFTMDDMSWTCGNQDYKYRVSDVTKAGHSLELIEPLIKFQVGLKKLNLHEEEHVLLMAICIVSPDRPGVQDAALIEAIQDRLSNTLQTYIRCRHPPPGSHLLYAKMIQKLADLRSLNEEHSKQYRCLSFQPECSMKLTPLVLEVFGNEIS
Procedure, shortened: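 β-lactamase reporter, VDR-UAS-bla HEK293T, agonist mode. Cells plated 5 h at 37 °C, compound titration 16 h at 37 °C, CCF4 dye 2 h RT, ratio 460/530 nm. Hill fit → EC50, efficacy vs 50 nM 1α,25-(OH)2D3.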

[4] = molecular target: Thyroid hormone receptor beta (Homo sapiens) (UniProt P10828); experiment: qHTS assay for small molecule agonists of thyroid hormone receptor beta signaling (AID 588545);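 also: 0% = DMSO only and 100% = 10 nM T3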
Thyroid hormone receptor beta (Homo sapiens), sequence (P10828 whole entry, looked up): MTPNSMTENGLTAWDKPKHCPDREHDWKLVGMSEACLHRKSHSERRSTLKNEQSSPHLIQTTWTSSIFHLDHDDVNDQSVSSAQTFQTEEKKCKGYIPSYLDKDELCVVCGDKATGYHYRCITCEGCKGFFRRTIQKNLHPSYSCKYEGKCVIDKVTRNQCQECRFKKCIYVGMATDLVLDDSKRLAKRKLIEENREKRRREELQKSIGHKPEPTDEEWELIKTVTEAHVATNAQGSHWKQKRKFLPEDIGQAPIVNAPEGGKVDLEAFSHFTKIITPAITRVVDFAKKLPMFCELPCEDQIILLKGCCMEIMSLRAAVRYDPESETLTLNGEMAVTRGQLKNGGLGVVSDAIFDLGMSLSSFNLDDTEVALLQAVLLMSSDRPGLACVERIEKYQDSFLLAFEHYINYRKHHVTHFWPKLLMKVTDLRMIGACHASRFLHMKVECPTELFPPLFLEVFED
Procedure, shortened: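 Beta-lactamase reporter activity under TR response element control is measured in HEK 293 cells after 18 hrs compound exposure. Signal is ratiometric CCF4 fluorescence, 460/530 nm.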

[5] = qHTS assay for small molecule activators of the p53 signaling pathway (AID 651743; active = well fitted activation curve with a large enough effect in the signal ratio, not every such curve was filed as active; the % refers to the signal ratio; also: series mostly up to about 92 µM; % of control where 0% means no effect); details: HCT-116 p53RE-bla, beta-lactamase FRET ratio, 16 h; activation: stronger effect = higher value
Procedure, shortened: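 After 16 hours compound treatment at 37 C, HCT-116 cells stably expressing p53RE-driven beta-lactamase were loaded with LiveBLAzer B/G FRET substrate for 2 hours at room temperature. Fluorescence intensity served as the p53 activation read-out.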

[6] = qHTS assay for small molecule activators of the nuclear factor-kappa B (NF-kB) signaling pathway (AID 651749; active = well fitted activation curve with a large enough effect in the signal ratio; the % refers to the signal ratio; also: series mostly up to about 77 µM; % of control where 0% means no effect); details: NF-kB-bla ME-180 cells, beta-lactamase FRET ratio, 16 h; activation: stronger effect = higher value
Procedure, shortened: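 Activation measured after 16 hr compound treatment at 37C, 5% CO2, of 2,000 ME-180 cells/well stably expressing an NF-kB response element–driven beta-lactamase reporter, via FRET-disruption fluorescence.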

[7] = qHTS assay for environmental chemicals that activate the Aryl hydrocarbon Receptor (AhR) signaling pathway (AID 651777; active = well fitted curve in the direction sought with a large enough effect; an effect the other way counts as inactive or inconclusive; also: % of control where 0% means no effect; nearly all actives have a fitted effect of over 15% in size); details: 1A2-DRE human hepatoma cells, luciferase, 24 h; activation: stronger effect = higher value
Procedure, shortened: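 AhR activation is scored as a rise in luciferase from a stable DRE–CYP1A2 promoter construct in human hepatoma cells. Treatment lasts 24 hr at 37 C; detection uses One-Glo after 30 min at room temperature.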

[8] = molecular target: Peroxisome proliferator-activated receptor alpha (Homo sapiens) (UniProt Q07869); experiment: qHTS assay for small molecule agonists of the peroxisome proliferator-activated receptor alpha (PPARalpha) signaling pathway (AID 651778; active = well fitted curve in the direction sought with a large enough effect; an effect the other way counts as inactive or inconclusive; also: % of control where 0% means no effect); details: PathHunter PPARalpha complementation, chemiluminescence, 6 h; max response: stronger effect = higher value
Peroxisome proliferator-activated receptor alpha (Homo sapiens), sequence (Q07869 whole entry, looked up): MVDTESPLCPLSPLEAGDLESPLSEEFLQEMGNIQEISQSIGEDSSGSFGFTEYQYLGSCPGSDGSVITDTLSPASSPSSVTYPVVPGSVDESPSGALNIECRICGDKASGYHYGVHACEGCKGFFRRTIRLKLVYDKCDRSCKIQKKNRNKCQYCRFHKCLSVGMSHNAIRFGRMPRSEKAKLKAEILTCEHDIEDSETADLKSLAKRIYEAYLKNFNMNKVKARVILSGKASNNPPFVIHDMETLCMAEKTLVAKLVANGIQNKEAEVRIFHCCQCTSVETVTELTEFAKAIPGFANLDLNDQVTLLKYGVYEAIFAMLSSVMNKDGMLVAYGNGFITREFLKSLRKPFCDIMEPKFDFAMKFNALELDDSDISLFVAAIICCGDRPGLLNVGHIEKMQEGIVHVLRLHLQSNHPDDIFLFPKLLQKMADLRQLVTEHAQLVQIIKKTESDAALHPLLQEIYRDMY
Procedure, shortened: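 Chemiluminescence from complemented enzyme reported PPARalpha activation in cells after 6 hr of compound treatment at 37 C. The detection reagent was incubated for 60 min at room temperature, and compounds were scored as agonists.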

[9] = qHTS assay for small molecule agonists of the antioxidant response element (ARE) signaling pathway measured by Nrf2-dependant transcriptional activity (AID 720636; active = well fitted curve in the direction sought with a large enough effect in the repeat runs; an effect the other way counts as inactive or inconclusive;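 also: HepG2 cells with an ARE-driven luciferase reporter; % of control where 0% means no effect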)
Procedure, shortened: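 First, ARE-luc HepG2 cells attached for 6 hr at 37 C in 1% dialyzed FBS medium. Next, compound or DMSO was added and incubated 16 hr. Finally, ONE-Glo reagent was added and luminescence measured after 30 min.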

[10] = qHTS assay for small molecule agonists of the antioxidant response element (ARE) signaling pathway measured by Nrf2-dependant transcriptional activity - cell viability counter screen (AID 720653; active = well fitted curve in the direction sought with a large enough effect in the repeat runs; an effect the other way counts as inactive or inconclusive; also: % is scaled to controls: 0 for no effect and ±100 for the full control effect); details: ARE-bla HepG2 viability, CellTiter-Glo ATP luminescence, 16 h; max response: stronger effect = lower value
Procedure, shortened: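 Cytotoxicity counter screen: intracellular ATP quantified by CellTiter-Glo luminescence in the same ARE-bla HepG2 plates, after 16 h compound exposure and a 2 h beta-lactamase substrate step.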

[11] = qHTS assay for cell viability of HEK293 cells (AID 743288; active = well fitted curve in the direction sought with a large enough effect; an effect the other way counts as inactive or inconclusive; also: % is scaled to controls: 0 for no effect and ±100 for the full control effect; nearly all actives have a fitted effect of over 50% in size); details: ATP luminescence (CellTiter-Glo), 18 h; max response: stronger effect = lower value
Procedure, shortened: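 ATP luminescence (CellTiter-Glo) reports metabolically competent cell number after parental HEK293 cells, 2,000/well, were treated with DMSO-dissolved compounds for 18 h at 37 C; reagent incubation 30 min, room temperature.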

[12] = qHTS assay for cell viability of the p53RE-bla HCT-116 cell line (AID 743292; active = well fitted curve in the direction sought with a large enough effect; an effect the other way counts as inactive or inconclusive; also: % is scaled to controls: 0 for no effect and ±100 for the full control effect; nearly all actives have a fitted effect of over 55% in size)
Procedure, shortened: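 Quantitative high-throughput format: compounds in DMSO were pinned onto p53RE-bla HCT-116 cells (4,000/well) and incubated 16 h at 37 C. Total intracellular ATP, read by CellTiter-Glo luminescence, reflects viable cell number.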

[13] = molecular target: Nuclear receptor subfamily 1 group I member 2 (Rattus norvegicus) (UniProt Q9R1A7); experiment: qHTS assay for small molecule activators of the rat pregnane X receptor (rPXR) signaling pathway (AID 651751; call rule not given here; also: 0% is about no effect); details: rPXR reporter cells, luciferase (One-Glo), 24 h
Nuclear receptor subfamily 1 group I member 2 (Rattus norvegicus), sequence (Q9R1A7 whole entry, looked up): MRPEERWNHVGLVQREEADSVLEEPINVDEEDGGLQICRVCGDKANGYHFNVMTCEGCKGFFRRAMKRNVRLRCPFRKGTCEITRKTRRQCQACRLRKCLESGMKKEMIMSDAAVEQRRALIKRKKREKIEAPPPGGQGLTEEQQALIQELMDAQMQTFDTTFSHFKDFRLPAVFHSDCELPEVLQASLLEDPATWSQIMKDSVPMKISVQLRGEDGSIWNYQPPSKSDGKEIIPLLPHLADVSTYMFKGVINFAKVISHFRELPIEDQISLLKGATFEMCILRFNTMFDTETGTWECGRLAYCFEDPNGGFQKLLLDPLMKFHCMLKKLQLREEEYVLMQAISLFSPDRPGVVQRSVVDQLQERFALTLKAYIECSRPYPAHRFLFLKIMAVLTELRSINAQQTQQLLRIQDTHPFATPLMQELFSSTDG

[14] = qHTS assay for small molecule activators of the human pregnane X receptor (PXR) signaling pathway (AID 720659; call rule not given here; also: 0% is about no effect)
[15] = molecular target: Voltage-gated inwardly rectifying potassium channel KCNH2 (Homo sapiens) (UniProt Q12809); experiment: qHTS Assay for Small Molecule Inhibitors of the Human hERG Channel Activity (AID 588834; active = well fitted curve in the direction sought with a large enough effect; an effect the other way counts as inactive or inconclusive;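 also: top concentration of the series differs between compounds; % is scaled to controls: 0 for no effect and ±100 for the full control effect; lower thallium flux fluorescence means stronger hERG block; nearly all actives have a fitted effect of over 50% in size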)
Procedure, shortened: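 Thallium-flux (FluxOR) read-out on FDSS: fluorescence read 10 s before and 2 min after stimulation buffer. hERG-BacMam-transduced U2OS cells, compound exposure about 10 min. AC50 by standard Hill equation.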

[16] = molecular target: Peroxisome proliferator-activated receptor gamma (Homo sapiens) (UniProt P37231); experiment: qHTS assay for small molecule antagonists of peroxisome proliferator-activated receptor gamma signaling (AID 588537; active = well fitted inhibition curve with a large enough effect in the signal ratio, with a control signal flat, not every such curve was filed as active; the % refers to the signal ratio;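 also: reporter cells co-stimulated with 50 nM rosiglitazone agonist during compound treatment; % of control where 0% means no effect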)
Peroxisome proliferator-activated receptor gamma (Homo sapiens), sequence (P37231 whole entry, looked up): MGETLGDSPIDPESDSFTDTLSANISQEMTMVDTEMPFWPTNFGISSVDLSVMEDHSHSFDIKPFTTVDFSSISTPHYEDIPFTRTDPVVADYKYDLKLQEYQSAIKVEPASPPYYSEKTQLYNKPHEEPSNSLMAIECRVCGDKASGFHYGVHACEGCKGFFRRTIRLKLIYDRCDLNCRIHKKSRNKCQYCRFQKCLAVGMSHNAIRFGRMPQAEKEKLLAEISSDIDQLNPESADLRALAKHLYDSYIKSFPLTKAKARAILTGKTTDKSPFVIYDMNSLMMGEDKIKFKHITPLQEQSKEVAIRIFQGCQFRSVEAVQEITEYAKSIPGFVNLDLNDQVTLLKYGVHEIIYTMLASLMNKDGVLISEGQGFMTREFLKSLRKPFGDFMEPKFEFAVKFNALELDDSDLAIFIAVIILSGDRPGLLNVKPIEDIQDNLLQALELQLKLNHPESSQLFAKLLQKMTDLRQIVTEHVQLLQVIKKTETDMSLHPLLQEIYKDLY
Procedure, shortened: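 Antagonist-mode β-lactamase reporter screen run as a titration series. HEK293 PPARγ-UAS-bla cells are stimulated with rosiglitazone (50 nM final) for 16 h, then CCF4 is read at 460/530 nm. Data are scaled between DMSO and rosiglitazone and fitted to the Hill equation.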

[17] = qHTS assay for small molecule agonists of retinoid X receptor alpha signaling (AID 588544); details: HEK293T RXRa-UAS-bla, beta-lactamase reporter, 18 h; 530 nm emission;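 as to activation: 0% = DMSO basal wells and 100% = reference agonist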
[18] = molecular target: Retinoic acid receptor RXR-alpha (Homo sapiens) (UniProt P19793); experiment: as above
Retinoic acid receptor RXR-alpha (Homo sapiens), sequence (P19793 whole entry, looked up): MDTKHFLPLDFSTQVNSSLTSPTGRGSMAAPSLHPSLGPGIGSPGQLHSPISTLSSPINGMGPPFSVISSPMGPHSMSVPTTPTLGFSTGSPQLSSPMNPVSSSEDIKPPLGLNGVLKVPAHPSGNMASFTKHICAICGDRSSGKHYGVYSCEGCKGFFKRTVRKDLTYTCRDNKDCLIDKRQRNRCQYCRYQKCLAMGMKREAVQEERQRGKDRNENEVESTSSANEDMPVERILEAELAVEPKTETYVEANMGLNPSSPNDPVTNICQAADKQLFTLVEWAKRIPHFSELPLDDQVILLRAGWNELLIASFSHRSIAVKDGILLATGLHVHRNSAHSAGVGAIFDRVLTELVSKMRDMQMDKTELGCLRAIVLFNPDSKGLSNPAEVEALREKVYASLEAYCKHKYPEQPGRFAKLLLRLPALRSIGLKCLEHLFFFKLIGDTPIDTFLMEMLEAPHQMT

[19] = qHTS assay for small molecule antagonists of retinoid X receptor alpha signaling (AID 588546; active = well fitted inhibition curve with a large enough effect in the signal ratio, with a control signal flat, not every such curve was filed as active; the % refers to the signal ratio;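 also: cells stimulated with 9-cis-retinoic acid as agonist; % is scaled to controls: 0 for no effect and ±100 for the full control effect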); details: HEK293T RXRa-UAS-bla, beta-lactamase ratio, antagonist mode; measured here: W530 green channel, cytotoxicity proxy
Procedure, shortened: (§1)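 Beta-lactamase reporter inhibition, read as CCF4 fluorescence ratio (ex 405, em 460/530 nm) after 2 h at RT. HEK293T UAS-bla cells, 2500/well, were stimulated with 9-cis-RA at 500 or 100 nM final alongside test compound for 18 h at 37 C.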

[20] = molecular target: Retinoic acid receptor RXR-alpha (Homo sapiens) (UniProt P19793); experiment: as above; details: HEK293T RXRa-UAS-bla, beta-lactamase ratio, antagonist mode
Procedure, shortened: as §1

[21] = molecular target: Thyroid hormone receptor beta (Homo sapiens) (UniProt P10828); experiment: qHTS assay for small molecule antagonists of thyroid hormone receptor beta signaling (AID 588547; active = well fitted inhibition curve with a large enough effect in the signal ratio, with a control signal flat, not every such curve was filed as active; the % refers to the signal ratio;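 also: cells stimulated with 0.4 nM T3 agonist during compound exposure; series mostly up to about 77 µM; % is scaled to controls: 0 for no effect and ±100 for the full control effect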); details: TR-UAS-bla HEK293, beta-lactamase ratio, antagonist mode, 18 h
Procedure, shortened: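 Inhibition of T3-driven (0.4nM final) beta-lactamase reporter activity was measured over 0.59 nM to 92 uM compound after 18 h at 37 C. The cells were GripTite HEK293 TR-UAS-bla in charcoal/dextran-stripped serum, with CCF4 ratio read-out and IC50 from Hill fits.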

[22] = qHTS assay for small molecule antagonists of peroxisome proliferator-activated receptor delta signaling (AID 588535; active = well fitted inhibition curve with a large enough effect in the signal ratio, with a control signal flat, not every such curve was filed as active; the % refers to the signal ratio;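 as to max response: cells co-treated with a PPAR-delta agonist as stimulator during compound exposure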); details: HEK293T PPARd-UAS-bla, beta-lactamase FRET ratio, 18 h; 460 nm channel
Procedure, shortened: (§2)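 Titrations were run on PPAR-delta-UAS-bla HEK293T cells in charcoal/dextran-stripped serum, incubated 18 h at 37 C. CCF4 fluorescence (460/530 nm) after 2 h RT; Hill equation yields IC50 and maximal response.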

[23] = molecular target: Peroxisome proliferator-activated receptor delta (Homo sapiens) (UniProt Q03181); experiment: as above
Procedure, shortened: as §2

[24] = qHTS assay for small molecule agonists of the antioxidant response element (ARE) signaling pathway (AID 651741; active = well fitted activation curve with a large enough effect in the signal ratio; the % refers to the signal ratio; also: potency is read from the fitted curve at half-maximal effect)
Procedure, shortened: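 Beta-lactamase reporter under ARE control in HepG2 cells, 2,000 per well, was induced by 16 h compound treatment at 37 C. Read-out was fluorescence from LiveBLAzer B/G FRET substrate after 2 h at room temperature.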

[25] = molecular target: Vitamin D3 receptor (Homo sapiens) (UniProt P11473); experiment: qHTS assay for small molecule antagonists of vitamin D receptor signaling (AID 588541);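 also: receptor activated by calcitriol during compound treatment; series mostly up to about 77 µM; % is scaled to controls: 0 for no effect and ±100 for the full control effect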
Procedure, shortened: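 Antagonist-mode beta-lactamase reporter assay: HEK293T VDR-UAS-bla cells were exposed to titrated compound alongside 1-alpha,25-dihydroxyvitamin D3 at 3 nM final for 16 h. Values were normalized to the 50 nM agonist control and DMSO basal, with IC50 and efficacy from Hill equation fits.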

CCOP(=O)(OCC)Oc1nc(Cl)c(Cl)cc1Cl
inactive: activation [1] -1.13% | outcome [2] | outcome [3] | Potency [4] | activation [5] -7.33% | activation [6] -2.7% | activation [7] 3.16% | max response [8] -1.51% | Potency [9] | max response [10] 6.34% | max response [11] -13.2% | Potency [12] | max response [13] 2.55% | outcome [14]

NCCN
inactive: outcome [2] | Potency [15]

CC(C)(C)OCC1CO1 (stereo not drawn)
inactive: outcome [2]

Cc1cc(Cl)ccc1O[C@H](C)C(=O)O
inactive: outcome [2] | Potency [16] | Potency [18] | Potency [4] | max response [20] -2.52% | activity change % (negative = inhibition) [21] 17.7% | activation [5] -0.679% | activation [7] -2.24% | max response [8] -1.51% | Potency [9] | max response [10] 7.37% | max response [11] 0.74% | Potency [12] | max response [13] -1.45% | outcome [14]
-13.3%: max response [17]
-16.8%: max response [19]

Cc1ccccc1C
inactive: outcome [2] | Potency [16]

C/C=C/C=C/C=O
inactive: outcome [2]

O=C(Cl)c1ccc(C(=O)Cl)cc1
inactive: outcome [2]

CC(C)[C@H](C(=O)O[C@H](C#N)c1cccc(Oc2ccccc2)c1)c1ccc(Cl)cc1
active: Potency [24] 61.1 µM
2%: max response [22]
inactive: outcome [2] | Potency [23] | Potency [18] | Potency [4] | activity change % (negative = inhibition) [21] -0.522% | activation [7] 0.849% | max response [8] 0.0129% | max response [10] 6.41% | max response [11] -17.9% | Potency [12]
-3.66%: max response [17]

CC(C)N(C)C
inactive: outcome [2]

NC(=O)c1cccc([N+](=O)[O-])c1
inactive: outcome [2]

CC(C1CC1)C(O)(Cn1cncn1)c1ccc(Cl)cc1 (stereo not drawn)
49.1%: max response [22]
4.53%: max response [17]
-3.3%: max response [19]
inactive: outcome [2] | Potency [23] | Potency [25] | outcome [3] | Potency [18] | Potency [4] | max response [20] -4.42% | activity change % (negative = inhibition) [21] -18.1% | activation [5] -2.39% | activation [6] -1.89% | activation [7] 1.13% | max response [8] -1.34% | Potency [9] | max response [10] -0.0614% | max response [11] -14% | Potency [12] | outcome [14]
